Molecules are shown by their SMILES. “And” between values parts separate entries of the source, which are not always exact repeats. Identical values can stand only once. Records with an inconclusive call do not appear. The source made the active and inactive calls. Unless noted, calls come from the whole dose curve; as a rule, active = well fitted activation curve with a large enough effect; inconclusive = small, poorly fitted or top-dose-only effect; inactive = flat fitted curve, though single readings scatter.

A short description of experiment [1]: Confirmation and Secondary Assay for Modulators of Hemoglobin Beta Chain Splicing at IVS2 654 locus (AID 910).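 Note: HeLa cells stably carrying EGFP split by mutant beta-globin IVS2-654 intron; % of control where 0% means no effect.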 A digest of the protocol:
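HeLa cells stably expressing EGFP interrupted by β-globin IVS2-654 intron, seeded overnight in Opti-MEM/2% FCS, then treated 2 days at 37 °C. Restored splicing read as total peak GFP intensity per well by laser scanning cytometry (488 nm excitation, 500–520 nm emission); 500 nM antisense PNA as control.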

Experiment [2] can be described thus: Confirmation and Secondary Assay for Modulators of Hemoglobin Beta Chain Splicing at IVS2 705 locus (AID 930).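 Note: HeLa cells stably expressing the EGFP-705 splicing reporter; GFP fluorescence per well restored by corrected splicing of the IVS2-705 intron in EGFP; % of control where 0% means no effect.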 The method in brief: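 Read-out: total peak GFP fluorescence per well (488 nm excitation, 500-520 nm emission) by laser-scanning cytometry. Cells: HeLa EGFP-705 splicing reporter, 2 days compound exposure in Optimem/2% FCS.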
Experiment [3] in a line: qHTS Assay for Lipid Storage Modulators (AID 1519; calls by dose curve; for activity change, negative = inhibition: % is set by controls: 0 for no effect and ±100 for the full control effect). The note with it: Drosophila S3 cells, BODIPY lipid droplet/cell ratio, laser cytometry, cells loaded with oleic acid. A digest of the protocol:
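Cells seeded at 5,000 per well were treated with compounds over a concentration series and loaded with oleic acid (400 uM, as added). Lipid droplet fluorescence (488 nm excitation, 500-530 nm channel) was read by laser-scanning cytometry and normalized to 20 uM Triacsin C.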
On the technique in general: In qHTS, concentration-response curves come from the screen itself.

For `Nc1ccn(C2OC(CO)C(O)C2O)c(=O)n1` (stereo not given), in experiment [1], the Potency entry was “inactive”. Moreover, the result in experiment [2] was inactive. Moreover, in experiment [3] (at 57.5 µM (top of the series)), the activity change, negative = inhibition is 2.01% (inactive) and 0.795% (inactive). Besides, the max response was -9.2% and 5.05% in experiment [3] (measured here: cell count channel max response); -5.62% and 10.3% in experiment [3] (measured here: lipid channel max response).

For the origin of these results see PubChem BioAssay (NCATS).
